A short description of test [1]: ATG_E_Box_CIS: Attagene CIS-FACTORIAL HepG2 Assay for human Enhancer Box (E-box) (AID 2282936). Conditions: HepG2 E-box cis-reporter transcription, actives raise or lower the signal. In a few lines:
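Multiplexed CIS reporter system in transiently transfected HepG2 cells measures native transcription factor activity. Reporter RNA after 24 h exposure is profiled by RT-PCR-capillary electrophoresis.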

Test [2] can be described thus: ATG_M_61_CIS: Attagene CIS-FACTORIAL HepG2 Assay for M61 Transcription Factor (Internal Marker) (AID 2282937). As to conditions: HepG2 Attagene CIS-FACTORIAL M61 internal marker reporter; actives raise or lower the signal. In a few lines: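 Human liver HepG2, transient MRTU transfection (cis promoter elements), 24 h compound. Total RNA → oligo(dT) RT → PCR → FAM label → HpaI → CE. Internal background marker; bidirectional fitting, DMSO = baseline.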

Test [3] can be described thus: ATG_EGR_CIS: Attagene CIS-FACTORIAL HepG2 Assay for human Early Growth Response 1 (EGR1) (AID 2282938). As to conditions: HepG2 Attagene CIS-FACTORIAL EGR reporter mRNA; actives raise or lower the signal. In a few lines: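 Transient transfection of human HepG2 with multiple cis-regulated reporter units, chemical exposure 24 h, total RNA isolated. Reverse transcription, PCR, fluorescent labelling and capillary electrophoresis quantify reporter transcripts; activity fitted bidirectionally against DMSO.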

The nature of test [4]: ATG_M_19_CIS: Attagene CIS-FACTORIAL HepG2 Assay for M19 Transcription Factor (Internal Marker) (AID 2282939). As to conditions: HepG2 Attagene CIS-FACTORIAL M19 internal marker reporter; actives raise or lower the signal. The essentials: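 Following a 24 h exposure, RNA from transfected HepG2 cells was reverse-transcribed, PCR-amplified with reporter-specific primers, end-labelled with 6-FAM and HpaI-digested before capillary separation. Values represent gain or loss versus DMSO.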

Test [5] is described as follows: ATG_ERE_CIS: Attagene CIS-FACTORIAL HepG2 Assay for Estrogen Response Element (ERE) (AID 2282940). Conditions: HepG2 ERE cis-reporter, Attagene RNA transcript; actives raise or lower the signal. The essentials: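 HepG2, transient cis-reporter units, 24 h exposure. RNA isolated, oligo(dT) RT, reporter-specific PCR, FAM extension, HpaI cut, CE detection. Gain/loss-of-signal vs DMSO.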

Test [6] is described as follows: ATG_Ets_CIS: Attagene CIS-FACTORIAL HepG2 Assay for human Erythroblast Transformation Specific (ETS) (AID 2282941). As to conditions: HepG2 ETS cis-reporter transcription, actives raise or lower the signal. The essentials: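 After transient cis-reporter transfection, HepG2 cells receive test chemical for 24 h. Reporter mRNA levels, measured by RT-PCR and capillary electrophoresis fluorescence, are analysed bidirectionally relative to the DMSO baseline.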

Test [7] concerns the target Hepatocyte nuclear factor 3-beta (Homo sapiens) (UniProt Q9Y261). The test is described as follows: ATG_FoxA2_CIS: Attagene CIS-FACTORIAL HepG2 Assay for human Forkhead box A2 (FOXA2) (AID 2282942). As to conditions: HepG2 cis-reporter transcription factor activity, 24 h; actives raise or lower the signal. The essentials:
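Transient MRTU transfection of HepG2 liver cells; 24 h treatment; total RNA → oligo(dT) RT → PCR → FAM primer extension → HpaI cut → CE. Bidirectional fit vs DMSO.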

Test [8] can be described thus: ATG_FoxO_CIS: Attagene CIS-FACTORIAL HepG2 Assay for human Forkhead box O (FoxO) (AID 2282943). Conditions: HepG2 Attagene cis-reporter, FoxO element, mRNA; actives raise or lower the signal. In a few lines: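 Values reflect reporter mRNA induction or loss in HepG2 cells 24 h post-dosing, fitted bidirectionally with DMSO as negative control and baseline. Detection used RT-PCR and fluorescence capillary electrophoresis.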

Test [9] in a line: ATG_GATA_CIS: Attagene CIS-FACTORIAL HepG2 Assay for human GATA Binding Protein (AID 2282944). Conditions: HepG2 GATA cis-element reporter, Attagene multiplex mRNA; actives raise or lower the signal. In a few lines: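 DMSO serves as negative control and baseline for bidirectional fitting of reporter mRNA changes. HepG2 cells bearing transiently transfected cis-promoter reporters were exposed 24 h; transcripts detected via RT-PCR and capillary electrophoresis.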

A short description of test [10]: ATG_GLI_CIS: Attagene CIS-FACTORIAL HepG2 Assay for human Zinc Finger Protein GLI1 (AID 2282945). As to conditions: HepG2, Attagene cis-factorial reporter mRNA, GLI element; actives raise or lower the signal. In a few lines:
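HepG2 cells transiently transfected with cis-promoter multiplexed reporter units report endogenous transcription factor activity. After 24 h chemical exposure, reporter mRNA was quantified by RT-PCR, 6-FAM labelling, HpaI digestion and capillary electrophoresis, with bidirectional fitting against DMSO.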

Test [11] in a line: ATG_GRE_CIS: Attagene CIS-FACTORIAL HepG2 Assay for human Glucocorticoid Response Elements (GRE) (AID 2282947). Conditions: HepG2 GRE cis-reporter, Attagene multiplex mRNA; actives raise or lower the signal. The essentials:
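Following 24 h chemical exposure of transiently transfected HepG2 cells, total RNA was reverse-transcribed and reporter cDNA amplified, fluorescently labelled and sized by capillary electrophoresis. Signal gain or loss was fitted relative to DMSO vehicle.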

The nature of test [12]: ATG_ISRE_CIS: Attagene CIS-FACTORIAL HepG2 Assay for human Interferon Regulatory Factor 1 (IRF1) binding to an Interferon-Stimulated Response Element (ISRE) (AID 2282948). Conditions: HepG2 ISRE cis-reporter (Attagene), mRNA transcription readout; actives raise or lower the signal. In a few lines: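 Quantitation relies on labelled RT-PCR fragments separated by capillary electrophoresis. Human HepG2 cells bearing cis-promoter reporter constructs were treated 24 h; DMSO served as baseline for bidirectional fitting.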

Test [13] can be described thus: ATG_M_06_CIS: Attagene CIS-FACTORIAL HepG2 Assay for M06 Transcription Factor (Internal Marker) (AID 2282950). As to conditions: HepG2 Attagene CIS-FACTORIAL M06 internal marker reporter; actives raise or lower the signal. In a few lines: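 Fluorescence-labelled RT-PCR products from cis-promoter reporter units, cut with HpaI and resolved by capillary electrophoresis, give the signal. Cells are human HepG2, dosed for 24 h. Serves as background control, fitted relative to DMSO.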

Test [14] deals with Hypoxia-inducible factor 1-alpha (Homo sapiens) (UniProt Q16665). Nature of the test: ATG_HIF1a_CIS: Attagene CIS-FACTORIAL HepG2 Assay for human Hypoxia Inducible Factor 1 (HIF1A) (AID 2282951). As to conditions: HepG2 Attagene cis-factorial HIF1a reporter transcription; actives raise or lower the signal. The essentials:
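Transient MRTU transfection of human HepG2 liver cells, 24 h compound treatment, then total RNA isolation, oligo(dT) reverse transcription, PCR amplification, fluorescent labelling and capillary electrophoresis of reporter fragments. Gain or loss relative to DMSO.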

Test [15] concerns the target Hepatocyte nuclear factor 6 (Homo sapiens) (UniProt Q9UBC0). The test is described as follows: ATG_HNF6_CIS: Attagene CIS-FACTORIAL HepG2 Assay for human Hepatocyte Nuclear Factor 6 (HNF6) (AID 2282952). Conditions: HepG2 Attagene cis-factorial HNF6 reporter transcription; actives raise or lower the signal. In a few lines:
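HepG2, transient MRTU transfection (cis promoters); 24 h chemical exposure; total RNA → oligo(dT) RT → PCR → 6-FAM labelling → HpaI cut → CE; bidirectional fit vs DMSO.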

Test [16] concerns the target Heat shock factor protein 1 (Homo sapiens) (UniProt Q00613). Nature of the test: ATG_HSE_CIS: Attagene CIS-FACTORIAL HepG2 Assay for human Heat Shock Transcription Factor 1 (HSE) (AID 2282953). As to conditions: HepG2 HSE cis-reporter, Attagene RNA transcription; actives raise or lower the signal. In a few lines:
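After a 24 h incubation with test chemical, transfected HepG2 cells were harvested for RNA; reporter transcripts were measured by RT-PCR and capillary electrophoresis. Values reflect gain or loss of signal relative to DMSO.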

Test [17] in a line: ATG_MRE_CIS: Attagene CIS-FACTORIAL HepG2 Assay for human Metal Responsive Element (MRE) (AID 2282954). As to conditions: HepG2 MRE cis-reporter transcription, Attagene multiplex; actives raise or lower the signal. The essentials:
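Step one: transfect HepG2 with cis-regulated reporter units. Step two: dose 24 h. Step three: isolate RNA, RT-PCR, 6-FAM label, HpaI digest, capillary electrophoresis. Fit bidirectionally to DMSO.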

Test [18] can be described thus: ATG_PBREM_CIS: Attagene CIS-FACTORIAL HepG2 Assay for human Phenobarbital-responsive Enhancer Module (PBREM) (AID 2282955). Conditions: HepG2 PBREM cis-reporter, Attagene multiplexed transcription; actives raise or lower the signal. The essentials: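 Endogenous transcription factors in human liver HepG2 cells drive a PBREM cis-element reporter, whose transcript level after 24 h treatment is quantified by RT-PCR with capillary electrophoresis; activity fitted in both directions against DMSO.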

Test [19] is described as follows: ATG_M_32_CIS: Attagene CIS-FACTORIAL HepG2 Assay for M32 Transcription Factor (Internal Marker) (AID 2282949).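 Note: background control marker of the multiplexed CIS panel rather than a real target.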 Conditions: HepG2 Attagene cis-factorial M32 reporter, mRNA; actives raise or lower the signal. In a few lines:
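Fluorescent capillary electrophoresis peaks of HpaI-digested, FAM-labelled RT-PCR reporter products give the signal. Source: transiently transfected human liver HepG2 cells, 24 h after chemical dosing; bidirectional fitting against DMSO.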

In test [20] the target is Bile acid receptor (Homo sapiens) (UniProt Q96RI1). Nature of the test: ATG_IR1_CIS: Attagene CIS-FACTORIAL HepG2 Assay for human Nuclear Receptor Subfamily 1 Group H Member 4 (NR1H4), IR1 submotif (AID 2282946). As to conditions: IR1 reporter transcription, actives raise or lower the signal. The essentials:
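Transient MRTU transfection, HepG2; 24 h dosing; RNA → RT-PCR → 6-FAM primer extension → HpaI digest → capillary electrophoresis fluorescence. Gain/loss of signal fitted relative to DMSO.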

Structures are written as SMILES. Activity calls are given as the source filed them. Rule for the calls: active = hit-call score of the fitted dose curve at least 0.9, where 1 is the maximum; inactive = score below 0.9.

Hypoxia-inducible factor 1-alpha (Homo sapiens), sequence (Q16665 whole entry, looked up, the tested form may be a part): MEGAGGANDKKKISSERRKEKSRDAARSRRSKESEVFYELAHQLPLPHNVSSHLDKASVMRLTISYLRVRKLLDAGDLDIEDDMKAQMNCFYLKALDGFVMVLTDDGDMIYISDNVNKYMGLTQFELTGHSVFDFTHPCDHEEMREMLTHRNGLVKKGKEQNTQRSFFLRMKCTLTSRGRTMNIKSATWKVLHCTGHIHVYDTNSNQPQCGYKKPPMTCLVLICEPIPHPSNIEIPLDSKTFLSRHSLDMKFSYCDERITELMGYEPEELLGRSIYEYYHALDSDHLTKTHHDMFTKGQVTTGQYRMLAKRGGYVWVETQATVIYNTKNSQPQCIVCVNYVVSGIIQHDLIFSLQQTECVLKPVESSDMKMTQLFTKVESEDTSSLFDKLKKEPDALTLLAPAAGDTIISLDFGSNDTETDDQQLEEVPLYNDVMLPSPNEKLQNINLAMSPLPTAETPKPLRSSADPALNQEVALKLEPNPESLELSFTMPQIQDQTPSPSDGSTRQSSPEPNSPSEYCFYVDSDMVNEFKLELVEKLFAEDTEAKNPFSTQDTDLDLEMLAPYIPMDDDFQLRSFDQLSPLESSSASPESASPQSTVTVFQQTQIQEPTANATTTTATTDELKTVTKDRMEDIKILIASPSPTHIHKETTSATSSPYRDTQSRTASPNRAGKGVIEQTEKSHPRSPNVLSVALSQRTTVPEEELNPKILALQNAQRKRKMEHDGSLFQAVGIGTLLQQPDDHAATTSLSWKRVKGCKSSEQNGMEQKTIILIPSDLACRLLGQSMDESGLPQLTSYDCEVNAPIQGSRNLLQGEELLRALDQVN
Hepatocyte nuclear factor 3-beta (Homo sapiens), sequence (Q9Y261 whole entry, looked up): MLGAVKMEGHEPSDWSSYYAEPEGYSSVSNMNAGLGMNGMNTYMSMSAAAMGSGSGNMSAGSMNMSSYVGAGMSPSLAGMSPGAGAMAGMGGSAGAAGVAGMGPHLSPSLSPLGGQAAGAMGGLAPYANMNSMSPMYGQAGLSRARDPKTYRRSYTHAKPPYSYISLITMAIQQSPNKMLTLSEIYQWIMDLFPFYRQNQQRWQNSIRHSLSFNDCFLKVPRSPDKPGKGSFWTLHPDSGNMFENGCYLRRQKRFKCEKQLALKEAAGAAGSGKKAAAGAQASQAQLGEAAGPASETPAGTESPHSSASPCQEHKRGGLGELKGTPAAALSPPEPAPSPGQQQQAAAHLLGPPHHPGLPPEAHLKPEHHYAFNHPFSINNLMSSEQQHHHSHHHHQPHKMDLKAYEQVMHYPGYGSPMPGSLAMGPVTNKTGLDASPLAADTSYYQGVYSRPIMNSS
Hepatocyte nuclear factor 6 (Homo sapiens), sequence (Q9UBC0 whole entry, looked up): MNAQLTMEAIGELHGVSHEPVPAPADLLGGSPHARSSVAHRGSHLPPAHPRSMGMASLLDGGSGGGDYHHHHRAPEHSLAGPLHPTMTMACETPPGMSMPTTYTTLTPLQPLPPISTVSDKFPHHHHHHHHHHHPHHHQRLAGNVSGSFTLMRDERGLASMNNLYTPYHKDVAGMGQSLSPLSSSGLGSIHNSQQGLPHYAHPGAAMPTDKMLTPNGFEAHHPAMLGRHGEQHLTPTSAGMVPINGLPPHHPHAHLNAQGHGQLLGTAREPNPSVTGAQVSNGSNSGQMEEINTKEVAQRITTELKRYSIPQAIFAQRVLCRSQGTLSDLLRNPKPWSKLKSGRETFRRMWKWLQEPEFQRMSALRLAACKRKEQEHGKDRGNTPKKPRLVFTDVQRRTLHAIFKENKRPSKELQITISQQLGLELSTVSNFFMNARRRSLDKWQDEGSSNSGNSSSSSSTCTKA
Heat shock factor protein 1 (Homo sapiens), sequence (Q00613 whole entry, looked up): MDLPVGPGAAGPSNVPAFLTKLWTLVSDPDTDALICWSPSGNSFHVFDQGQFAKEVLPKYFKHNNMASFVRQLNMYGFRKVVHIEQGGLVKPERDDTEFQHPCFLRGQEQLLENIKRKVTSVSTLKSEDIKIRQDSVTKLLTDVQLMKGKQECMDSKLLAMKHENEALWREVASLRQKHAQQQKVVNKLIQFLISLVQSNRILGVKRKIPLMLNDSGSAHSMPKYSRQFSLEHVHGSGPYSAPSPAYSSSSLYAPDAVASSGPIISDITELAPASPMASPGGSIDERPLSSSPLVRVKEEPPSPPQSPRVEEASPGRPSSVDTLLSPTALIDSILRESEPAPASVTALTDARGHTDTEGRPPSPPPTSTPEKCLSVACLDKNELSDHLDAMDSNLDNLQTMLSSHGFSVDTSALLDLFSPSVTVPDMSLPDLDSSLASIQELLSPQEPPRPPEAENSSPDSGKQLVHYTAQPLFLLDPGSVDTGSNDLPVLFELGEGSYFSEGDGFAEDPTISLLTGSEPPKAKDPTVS
Bile acid receptor (Homo sapiens), sequence (Q96RI1 whole entry, looked up): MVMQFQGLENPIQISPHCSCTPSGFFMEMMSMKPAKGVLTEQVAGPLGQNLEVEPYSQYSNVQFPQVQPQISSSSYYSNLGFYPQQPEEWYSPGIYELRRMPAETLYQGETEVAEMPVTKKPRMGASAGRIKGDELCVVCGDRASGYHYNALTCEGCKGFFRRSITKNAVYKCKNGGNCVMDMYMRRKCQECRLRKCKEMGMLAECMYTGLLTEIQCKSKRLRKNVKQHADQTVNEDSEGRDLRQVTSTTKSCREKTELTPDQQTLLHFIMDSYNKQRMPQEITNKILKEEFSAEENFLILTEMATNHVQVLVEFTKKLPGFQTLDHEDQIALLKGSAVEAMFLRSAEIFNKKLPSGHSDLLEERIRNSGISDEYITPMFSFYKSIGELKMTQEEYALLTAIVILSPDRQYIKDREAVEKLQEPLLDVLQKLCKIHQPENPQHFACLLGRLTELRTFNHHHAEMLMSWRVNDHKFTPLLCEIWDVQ

Turning to `O=c1cc(-c2ccccc2)oc2ccccc12`, the result in test [1], in test [2], in [4], in [5], in test [6] and in test [7] was inactive. Also, the outcome in test [8], in test [9], in test [10], in test [11], in test [13] and in [14] was inactive. Also, the result in test [15] was inactive. In addition, the AC50 (usually the midpoint of the concentration-response curve, whichever way the signal moves) was 82.1 µM (active) in [3]; 127 µM (active) in [12]; 178 µM (active) in [16]; 124 µM (active) in test [17]; 99.5 µM (active) in test [18].

With `CCCCCCCCCCCCCCCCCC#N`, the result in [1], in [2], in test [3], in test [4], in test [5] and in [6] was inactive. Moreover, the result in [7], in [8], in [9], in test [10], in [11] and in test [12] was inactive. Besides, the call in test [19], in test [14], in test [15], in test [16], in test [17] and in test [18] was inactive.

For the compound `CC(CC=O)c1ccccc1` (stereo not given), the result in test [1], in test [2], in test [3], in test [4], in [6] and in test [7] was inactive. Further, the compound was classed as inactive in [8], in [9], in [10], in test [13], in test [14] and in test [15]. In addition, the result in [16] and in test [18] was inactive. Moreover, the AC50 in [5] is 112 µM (active); in test [12], 56.1 µM (active); in test [17] it was 104 µM (active).

With `COC=O`, the outcome in test [1], in [2], in test [3], in test [4], in [5] and in [6] was inactive. For the same compound, the result in test [7], in test [8], in test [9], in [10], in test [12] and in test [13] was inactive. For the same compound, the compound was classed as inactive in test [14], in [15], in [16], in test [17] and in test [18].

In the case of `CCCCCCCCO[C@@H]1O[C@H](CO)[C@@H](O)[C@H](O)[C@H]1O`, the outcome in test [1], in [2], in test [3], in test [4], in test [5] and in test [6] was inactive. The result in test [7], in test [8], in [9], in test [20], in test [11] and in [12] was inactive. The call in test [19], in [14], in test [15], in [16] and in [17] was inactive.

With `CC1(C)O[C@@H]2C[C@H]3[C@@H]4C[C@H](F)C5=CC(=O)CC[C@]5(C)[C@H]4[C@@H](O)C[C@]3(C)[C@]2(C(=O)CO)O1`, the outcome in [1], in [2], in [3], in test [4], in test [5] and in test [6] was inactive. The outcome in test [7], in [8], in test [9], in test [12], in [19] and in [13] was inactive. Also, the outcome in test [14], in [15], in [16] and in [17] was inactive. In [11], the AC50 was 0.0823 µM (active).

With `CCCCC(CC)COC(=O)c1ccccc1` (stereo not given), the outcome in [1], in test [2], in [3], in [4], in [6] and in [7] was inactive. Moreover, the result in test [8], in test [9], in test [10], in test [11], in [12] and in test [19] was inactive. Besides, the call in [14], in [15], in test [16], in test [17] and in test [18] was inactive. The AC50 in test [5] was 37.3 µM (active).

Regarding `C=C(C)c1cccc(C(C)(C)N=C=O)c1`, the result in test [1], in test [2], in test [3], in test [4], in test [5] and in [6] was inactive. Further, the call in test [7], in [8], in [9], in test [10], in [11] and in test [12] was inactive. The outcome in test [13], in [14], in [15], in test [16], in test [17] and in test [18] was inactive.
